Test results as given in PubChem BioAssay (NCI).
This is part of a sample that, as a whole, favours compounds with a hit. Of some 83,000 tested, about 20% had one in any assay.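 Values shown are percent growth following 48 h exposure of cells in 96-well plates to a single concentration of compound; below 10 was considered active.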 Activity calls are given as the source filed them.

Key:
Assay in all cases: NCI-60 one-dose screen, 48 h (100 = growth as untreated, 0 = no growth, -100 = all killed)
Conditions in all cases: 10 µM unless noted
DU-145 prostate = system: DU-145 prostate
K-562 leukemia = system: K-562 leukemia
MALME-3M melanoma = system: MALME-3M melanoma
MDA-MB-231 breast = system: MDA-MB-231 breast
RXF 393 renal = system: RXF 393 renal
SF-268 CNS = system: SF-268 CNS
SF-295 CNS = system: SF-295 CNS
SF-539 CNS = system: SF-539 CNS
UACC-257 melanoma = system: UACC-257 melanoma
M14 melanoma = system: M14 melanoma
HCT-15 colon = system: HCT-15 colon
HT29 colon = system: HT29 colon
SNB-75 CNS = system: SNB-75 CNS
SNB-19 CNS = system: SNB-19 CNS
U251 CNS = system: U251 CNS
PC-3 prostate = system: PC-3 prostate
SK-MEL-5 melanoma = system: SK-MEL-5 melanoma
UACC-62 melanoma = system: UACC-62 melanoma
LOX IMVI melanoma = system: LOX IMVI melanoma

Measured: growth

CC(=O)c1cnc(-c2ccccc2)nc1CBr
inactive: DU-145 prostate 70.9% | MALME-3M melanoma 55.8% | MDA-MB-231 breast 66.4% | RXF 393 renal 60% | SF-268 CNS 84.8% | SF-295 CNS 97.8% | SF-539 CNS 91.6% | UACC-257 melanoma 95.3% | M14 melanoma 69.8% | HCT-15 colon 63.5% | HT29 colon 43.5% | SNB-75 CNS 73.4% | SNB-19 CNS 81% | U251 CNS 79.5% | PC-3 prostate 73% | SK-MEL-5 melanoma 91.6% | UACC-62 melanoma 84.3%
active: K-562 leukemia 3.21% | LOX IMVI melanoma -39.9%

CCCCc1nc(Cl)c(C2CC(c3ccc(Cl)cc3)=NN2c2cc(Cl)cc(Cl)c2)[nH]1 (configuration not stated)
inactive: DU-145 prostate 40.8% | K-562 leukemia 76.5% | MALME-3M melanoma 88.4% | MDA-MB-231 breast 80.3% | RXF 393 renal 43.3% | SF-268 CNS 41.2% | SF-295 CNS 74.3% | SF-539 CNS 79.8% | UACC-257 melanoma 94.8% | M14 melanoma 93.6% | HCT-15 colon 86.5% | HT29 colon 85.4% | SNB-75 CNS 65.6% | SNB-19 CNS 93% | U251 CNS 90.7% | PC-3 prostate 45.6% | SK-MEL-5 melanoma 69.1% | UACC-62 melanoma 78.2% | LOX IMVI melanoma 67.2%

C=C1C(=O)O[C@H]2[C@H]1CC/C(COC(=O)CCC(=O)OC/C1=C/CC[C@@]3(C)O[C@H]3[C@H]3OC(=O)C(=C)[C@@H]3CC1)=C\CC[C@@]1(C)O[C@@H]21
active: K-562 leukemia 3.55% | MALME-3M melanoma -5.56% | MDA-MB-231 breast -0.376% | RXF 393 renal -71.4% | M14 melanoma 1.21% | HCT-15 colon 0.631%
inactive: DU-145 prostate 18.7% | SF-268 CNS 78.8% | SF-295 CNS 98.4% | SF-539 CNS 16.6% | UACC-257 melanoma 21.4% | HT29 colon 27.2% | SNB-75 CNS 76.5% | SNB-19 CNS 94.3% | U251 CNS 72.9% | PC-3 prostate 60% | SK-MEL-5 melanoma 61.4% | UACC-62 melanoma 13.2% | LOX IMVI melanoma 26.2%

CC1(C)[C@@H](O)CC[C@]2(C)[C@H]3CC[C@@H]4[C@H]5[C@H](c6cn(-c7ccccc7)nn6)CC[C@]5(CO)CC[C@@]4(C)[C@]3(C)CC[C@@H]12
inactive: DU-145 prostate 95.4% | K-562 leukemia 79.2% | MALME-3M melanoma 104% | MDA-MB-231 breast 84.3% | RXF 393 renal 65.3% | SF-268 CNS 76.7% | SF-295 CNS 86.5% | SF-539 CNS 92.6% | UACC-257 melanoma 83.6% | M14 melanoma 90.5% | HCT-15 colon 88.8% | HT29 colon 84.7% | SNB-75 CNS 81.9% | SNB-19 CNS 93.1% | U251 CNS 89.6% | PC-3 prostate 52.8% | SK-MEL-5 melanoma 83.7% | UACC-62 melanoma 79.6% | LOX IMVI melanoma 95.6%

O=CN1N=C(c2ccc(Cl)cc2)CC1c1cccc(Nc2ccnc3cc(C(F)(F)F)ccc23)c1 (configuration not stated)
active: SK-MEL-5 melanoma 1.24%
inactive: DU-145 prostate 70.1% | K-562 leukemia 24.9% | MALME-3M melanoma 77.5% | MDA-MB-231 breast 80.7% | RXF 393 renal 71.4% | SF-268 CNS 58.9% | SF-295 CNS 51.4% | SF-539 CNS 78.7% | UACC-257 melanoma 52.1% | M14 melanoma 74% | HCT-15 colon 71.2% | HT29 colon 58.5% | SNB-75 CNS 74.9% | SNB-19 CNS 70.6% | U251 CNS 64.1% | PC-3 prostate 48.9% | UACC-62 melanoma 63.7% | LOX IMVI melanoma 51.5%

COc1ccc(C(=O)c2cc(F)c(F)c(OC)c2F)cc1OC(=O)CCl
active: M14 melanoma -3.12%
inactive: DU-145 prostate 57.2% | K-562 leukemia 15.7% | MALME-3M melanoma 57% | MDA-MB-231 breast 48.8% | RXF 393 renal 69.7% | SF-268 CNS 58.7% | SF-295 CNS 85.2% | SF-539 CNS 25.6% | UACC-257 melanoma 72% | HCT-15 colon 26.4% | HT29 colon 94.8% | SNB-75 CNS 42.9% | SNB-19 CNS 39.1% | U251 CNS 31.3% | PC-3 prostate 38.4% | SK-MEL-5 melanoma 29% | UACC-62 melanoma 31.7% | LOX IMVI melanoma 34.7%

Cc1ccc(C2CC(c3ccc(Nc4nc(NCCO)nc(NCCO)n4)cc3)=NN2c2ccc(Cl)cc2)cc1 (configuration not stated)
active: RXF 393 renal -12.6%
inactive: DU-145 prostate 62.6% | K-562 leukemia 14.9% | MALME-3M melanoma 67.3% | MDA-MB-231 breast 66.9% | SF-268 CNS 56.8% | SF-295 CNS 30.3% | SF-539 CNS 39% | UACC-257 melanoma 75.1% | M14 melanoma 61.4% | HCT-15 colon 47% | HT29 colon 30.5% | SNB-75 CNS 28.5% | SNB-19 CNS 75.5% | U251 CNS 36.3% | PC-3 prostate 33.5% | SK-MEL-5 melanoma 74.8% | UACC-62 melanoma 81.2% | LOX IMVI melanoma 40.9%

COc1ccc(-c2cc(C(=O)N3N=C(c4ccc(N)cc4)CC3c3ccc(OC)cc3)c3cc(OC)ccc3n2)cc1 (configuration not stated)
inactive: DU-145 prostate 80.2% | K-562 leukemia 11.8% | MALME-3M melanoma 71.3% | MDA-MB-231 breast 73.6% | RXF 393 renal 68.2% | SF-268 CNS 54.9% | SF-295 CNS 64.1% | SF-539 CNS 34% | UACC-257 melanoma 60.8% | M14 melanoma 38.4% | HCT-15 colon 22.2% | HT29 colon 26.5% | SNB-75 CNS 70.3% | SNB-19 CNS 58.1% | U251 CNS 48.7% | PC-3 prostate 42.5% | SK-MEL-5 melanoma 67.3% | UACC-62 melanoma 40.4% | LOX IMVI melanoma 41.3%
